Reference: PubChem BioAssay
A number with no mark means an inactive call. The list shows a part of the results. The source made the active and inactive calls. Rule as the data show it, unless noted: active = inhibition above about 30%; inactive = the rest.

Legend:
[1] = target: Nuclear receptor coactivator 3 (Homo sapiens) (UniProt Q9Y6Q9); test: SRC3 coactivator transcriptional activity inhibitors, confirmation, cell-based, luminescence, quadruplicate (AID 588792;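 active = mean inhibition over 43.08%, the solvent-only control mean plus 3 SD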;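 also: 0% = DMSO treated cells and 100% = gossypol at 36 µM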); conditions: HEK293 GAL4-SRC3 luciferase reporter, at 3.6 µM, active compounds read high
Nuclear receptor coactivator 3 (Homo sapiens), sequence (Q9Y6Q9 whole entry, looked up, the tested form may be a part): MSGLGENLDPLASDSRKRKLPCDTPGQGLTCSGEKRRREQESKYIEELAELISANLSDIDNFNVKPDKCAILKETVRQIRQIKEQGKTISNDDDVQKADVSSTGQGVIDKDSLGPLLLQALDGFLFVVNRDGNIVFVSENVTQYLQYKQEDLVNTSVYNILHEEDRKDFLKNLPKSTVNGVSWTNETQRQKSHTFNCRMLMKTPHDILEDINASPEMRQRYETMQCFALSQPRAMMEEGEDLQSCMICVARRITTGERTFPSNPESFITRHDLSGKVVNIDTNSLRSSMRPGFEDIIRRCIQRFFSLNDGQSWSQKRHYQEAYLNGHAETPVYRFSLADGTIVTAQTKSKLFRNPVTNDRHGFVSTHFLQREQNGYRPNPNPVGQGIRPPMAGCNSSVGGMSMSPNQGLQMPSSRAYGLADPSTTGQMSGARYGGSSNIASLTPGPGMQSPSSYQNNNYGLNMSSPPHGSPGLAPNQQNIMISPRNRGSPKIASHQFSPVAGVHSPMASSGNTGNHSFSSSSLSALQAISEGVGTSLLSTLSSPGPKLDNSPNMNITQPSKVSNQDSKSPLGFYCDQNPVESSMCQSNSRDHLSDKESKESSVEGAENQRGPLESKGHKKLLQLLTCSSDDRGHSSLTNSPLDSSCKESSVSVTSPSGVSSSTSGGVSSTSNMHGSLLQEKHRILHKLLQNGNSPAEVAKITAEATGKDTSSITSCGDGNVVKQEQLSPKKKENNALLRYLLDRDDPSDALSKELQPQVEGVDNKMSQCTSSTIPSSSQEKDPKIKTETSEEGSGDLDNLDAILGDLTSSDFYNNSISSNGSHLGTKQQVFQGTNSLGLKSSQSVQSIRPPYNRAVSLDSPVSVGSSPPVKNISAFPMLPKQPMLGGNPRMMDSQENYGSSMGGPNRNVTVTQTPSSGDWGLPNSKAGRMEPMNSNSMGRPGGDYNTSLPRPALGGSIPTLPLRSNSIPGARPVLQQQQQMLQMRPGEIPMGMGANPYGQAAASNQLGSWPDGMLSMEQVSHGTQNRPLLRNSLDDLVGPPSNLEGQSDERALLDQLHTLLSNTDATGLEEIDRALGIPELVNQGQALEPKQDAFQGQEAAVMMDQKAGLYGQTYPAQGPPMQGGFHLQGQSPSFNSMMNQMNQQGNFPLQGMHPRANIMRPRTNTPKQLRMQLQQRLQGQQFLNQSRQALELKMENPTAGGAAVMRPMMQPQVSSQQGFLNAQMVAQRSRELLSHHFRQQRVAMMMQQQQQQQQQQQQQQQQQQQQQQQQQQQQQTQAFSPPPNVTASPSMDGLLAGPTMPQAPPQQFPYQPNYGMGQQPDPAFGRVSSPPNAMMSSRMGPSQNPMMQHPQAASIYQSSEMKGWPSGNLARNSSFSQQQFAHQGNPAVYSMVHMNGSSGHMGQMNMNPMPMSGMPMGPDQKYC

[2] = tested on: transactivating tegument protein VP16 (Human herpesvirus 1), Gal4-VP16 luciferase reporter; test: VP16 transactivation inhibitors, counter-screen for SRC3 inhibitor project, cell-based, luminescence, high throughput (AID 588794); conditions: mammalian cells, VP16-driven luciferase reporter luminescence; at 3.6 µM; active compounds read high
[3] = target: Nuclear receptor coactivator 1 (Homo sapiens) (UniProt Q15788); test: SRC1 coactivator transcriptional activity inhibitors, confirmation, cell-based, luminescence, quadruplicate (AID 588820;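 active = mean inhibition above 46.68%, the untreated control wells mean plus 3 SD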;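 also: 0% = DMSO wells and 100% = gossypol 36 µM treated wells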); conditions: HEK293 GAL4-SRC1 luciferase reporter, at 3.6 µM, active compounds read high
Nuclear receptor coactivator 1 (Homo sapiens), sequence (Q15788 whole entry, looked up, the tested form may be a part): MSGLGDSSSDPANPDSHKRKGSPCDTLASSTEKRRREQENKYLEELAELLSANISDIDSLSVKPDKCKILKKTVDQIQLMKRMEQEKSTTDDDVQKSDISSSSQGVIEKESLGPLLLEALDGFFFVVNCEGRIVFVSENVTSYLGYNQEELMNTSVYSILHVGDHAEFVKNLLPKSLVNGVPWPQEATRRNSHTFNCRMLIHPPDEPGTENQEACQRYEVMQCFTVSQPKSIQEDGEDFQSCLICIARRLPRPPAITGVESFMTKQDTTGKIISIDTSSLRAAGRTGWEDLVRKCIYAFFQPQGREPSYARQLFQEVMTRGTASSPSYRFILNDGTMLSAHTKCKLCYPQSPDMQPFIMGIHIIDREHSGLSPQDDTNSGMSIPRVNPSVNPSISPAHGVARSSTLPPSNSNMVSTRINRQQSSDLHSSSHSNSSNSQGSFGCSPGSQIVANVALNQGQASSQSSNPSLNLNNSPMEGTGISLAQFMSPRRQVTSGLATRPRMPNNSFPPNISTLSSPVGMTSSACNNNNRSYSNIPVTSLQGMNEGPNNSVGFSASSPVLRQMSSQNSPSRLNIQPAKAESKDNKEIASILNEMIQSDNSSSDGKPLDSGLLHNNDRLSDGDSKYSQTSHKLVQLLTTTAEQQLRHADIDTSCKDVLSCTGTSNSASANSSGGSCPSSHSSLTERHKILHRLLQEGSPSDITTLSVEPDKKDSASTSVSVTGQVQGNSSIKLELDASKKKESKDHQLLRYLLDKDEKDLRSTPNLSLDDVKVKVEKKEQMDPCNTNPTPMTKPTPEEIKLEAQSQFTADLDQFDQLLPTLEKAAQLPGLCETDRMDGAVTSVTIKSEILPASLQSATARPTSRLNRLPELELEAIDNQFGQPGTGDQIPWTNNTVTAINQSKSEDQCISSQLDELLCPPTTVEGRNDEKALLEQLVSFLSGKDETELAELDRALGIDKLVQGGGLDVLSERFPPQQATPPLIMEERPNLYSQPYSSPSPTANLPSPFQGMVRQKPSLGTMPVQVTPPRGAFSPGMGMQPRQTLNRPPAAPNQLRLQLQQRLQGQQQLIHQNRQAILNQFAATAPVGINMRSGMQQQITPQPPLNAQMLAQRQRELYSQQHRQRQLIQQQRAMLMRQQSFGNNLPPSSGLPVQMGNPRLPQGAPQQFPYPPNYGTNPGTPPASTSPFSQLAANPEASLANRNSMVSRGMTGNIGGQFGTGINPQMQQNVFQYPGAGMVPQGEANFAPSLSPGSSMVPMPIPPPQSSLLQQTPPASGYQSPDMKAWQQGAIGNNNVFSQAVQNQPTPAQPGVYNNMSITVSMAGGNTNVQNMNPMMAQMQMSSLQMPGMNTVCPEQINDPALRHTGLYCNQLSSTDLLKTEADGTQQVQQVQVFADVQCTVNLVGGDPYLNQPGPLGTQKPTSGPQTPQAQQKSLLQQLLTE

[4] = VP16 transactivation inhibitors, counter-screen for SRC1 inhibitor project, cell-based, luminescence, high throughput (AID 588824; in the data active = inhibition above about 25%); conditions: cell-based VP16 transactivation luciferase luminescence; at 3.6 µM; active compounds read high
[5] = StAR promoter reporter inhibitors, counter-screen for LRH-1 inverse agonist project, cell-based, luminescence, high throughput (AID 651611; in the data active = inhibition above about 28%); conditions: StAR promoter luciferase reporter counterscreen, at 3.6 µM, active compounds read high
[6] = target: Nuclear receptor subfamily 5 group A member 2 (Homo sapiens) (UniProt O00482); test: LRH-1 (NR5A2) inverse agonists, retest, confirmation, cell-based, luminescence (AID 651613; in the data active = inhibition above about 42%;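 also: HEK293T cells co-transfected with LRH-1 and StAR promoter luciferase reporter; 0% = vehicle wells and 100% = parental cells lacking receptor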); conditions: cell-based LRH-1 luciferase reporter, inverse agonism; at 3.6 µM; active compounds read high
Nuclear receptor subfamily 5 group A member 2 (Homo sapiens), sequence (O00482 whole entry, looked up): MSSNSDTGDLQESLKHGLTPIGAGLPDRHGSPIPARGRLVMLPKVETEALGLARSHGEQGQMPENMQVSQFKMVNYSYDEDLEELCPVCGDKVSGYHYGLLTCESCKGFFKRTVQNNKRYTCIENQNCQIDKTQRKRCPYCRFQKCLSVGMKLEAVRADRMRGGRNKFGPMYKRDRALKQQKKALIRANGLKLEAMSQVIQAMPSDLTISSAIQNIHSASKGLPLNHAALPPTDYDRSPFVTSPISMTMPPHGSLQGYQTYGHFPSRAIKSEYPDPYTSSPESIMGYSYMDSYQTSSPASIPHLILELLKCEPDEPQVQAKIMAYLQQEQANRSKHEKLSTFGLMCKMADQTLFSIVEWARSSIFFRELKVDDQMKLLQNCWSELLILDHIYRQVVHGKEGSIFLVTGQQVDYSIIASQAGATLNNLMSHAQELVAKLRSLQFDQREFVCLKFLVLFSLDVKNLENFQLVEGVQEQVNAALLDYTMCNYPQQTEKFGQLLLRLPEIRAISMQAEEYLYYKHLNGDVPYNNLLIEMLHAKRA

[7] = target: Steroidogenic factor 1 (Homo sapiens) (UniProt Q13285); test: SF1 (NR5A1) inverse agonists, counter-screen for LRH-1 inverse agonist project, cell-based, luminescence, high throughput (AID 651614; in the data active = inhibition above about 44%;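 also: cells cotransfected with StAR promoter reporter and SF1 expression vector; 0% = vehicle on cells with receptor and 100% = vehicle on cells lacking receptor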); conditions: cell-based SF1 luciferase reporter, at 3.6 µM, active compounds read high
[8] = VP16 transactivation reporter inhibitors, counter-screen for LRH-1 inverse agonist project, cell-based, luminescence, high throughput (AID 651615; in the data active = inhibition above about 33%); conditions: Gal4-VP16 luciferase reporter cells, at 3.6 µM, active compounds read high
[9] = tested on: transactivating tegument protein VP16 (Human herpesvirus 1); test: VP16 transactivation reporter inhibitors, counter-screen for SRC2 inhibitor project, cell-based, luminescence, single concentration (AID 652007; in the data active = inhibition above about 36%); conditions: cell-based VP16 transactivation luciferase reporter, at 8.9 µM, active compounds read high
[10] = target: Nuclear receptor coactivator 2 (Homo sapiens) (UniProt Q15596); test: SRC2 coactivator transcriptional activity inhibitors, confirmation, cell-based, luminescence, HEK293, triplicate (AID 652008;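 active = mean inhibition above 46.5%, the solvent-only control mean plus 3 SD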;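 also: 0% = DMSO-treated cells and 100% = Gossypol at 36 µM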); conditions: HEK293 GAL4-SRC2 luciferase reporter, at 8.9 µM, active compounds read high
Nuclear receptor coactivator 2 (Homo sapiens), sequence (Q15596 whole entry, looked up, the tested form may be a part): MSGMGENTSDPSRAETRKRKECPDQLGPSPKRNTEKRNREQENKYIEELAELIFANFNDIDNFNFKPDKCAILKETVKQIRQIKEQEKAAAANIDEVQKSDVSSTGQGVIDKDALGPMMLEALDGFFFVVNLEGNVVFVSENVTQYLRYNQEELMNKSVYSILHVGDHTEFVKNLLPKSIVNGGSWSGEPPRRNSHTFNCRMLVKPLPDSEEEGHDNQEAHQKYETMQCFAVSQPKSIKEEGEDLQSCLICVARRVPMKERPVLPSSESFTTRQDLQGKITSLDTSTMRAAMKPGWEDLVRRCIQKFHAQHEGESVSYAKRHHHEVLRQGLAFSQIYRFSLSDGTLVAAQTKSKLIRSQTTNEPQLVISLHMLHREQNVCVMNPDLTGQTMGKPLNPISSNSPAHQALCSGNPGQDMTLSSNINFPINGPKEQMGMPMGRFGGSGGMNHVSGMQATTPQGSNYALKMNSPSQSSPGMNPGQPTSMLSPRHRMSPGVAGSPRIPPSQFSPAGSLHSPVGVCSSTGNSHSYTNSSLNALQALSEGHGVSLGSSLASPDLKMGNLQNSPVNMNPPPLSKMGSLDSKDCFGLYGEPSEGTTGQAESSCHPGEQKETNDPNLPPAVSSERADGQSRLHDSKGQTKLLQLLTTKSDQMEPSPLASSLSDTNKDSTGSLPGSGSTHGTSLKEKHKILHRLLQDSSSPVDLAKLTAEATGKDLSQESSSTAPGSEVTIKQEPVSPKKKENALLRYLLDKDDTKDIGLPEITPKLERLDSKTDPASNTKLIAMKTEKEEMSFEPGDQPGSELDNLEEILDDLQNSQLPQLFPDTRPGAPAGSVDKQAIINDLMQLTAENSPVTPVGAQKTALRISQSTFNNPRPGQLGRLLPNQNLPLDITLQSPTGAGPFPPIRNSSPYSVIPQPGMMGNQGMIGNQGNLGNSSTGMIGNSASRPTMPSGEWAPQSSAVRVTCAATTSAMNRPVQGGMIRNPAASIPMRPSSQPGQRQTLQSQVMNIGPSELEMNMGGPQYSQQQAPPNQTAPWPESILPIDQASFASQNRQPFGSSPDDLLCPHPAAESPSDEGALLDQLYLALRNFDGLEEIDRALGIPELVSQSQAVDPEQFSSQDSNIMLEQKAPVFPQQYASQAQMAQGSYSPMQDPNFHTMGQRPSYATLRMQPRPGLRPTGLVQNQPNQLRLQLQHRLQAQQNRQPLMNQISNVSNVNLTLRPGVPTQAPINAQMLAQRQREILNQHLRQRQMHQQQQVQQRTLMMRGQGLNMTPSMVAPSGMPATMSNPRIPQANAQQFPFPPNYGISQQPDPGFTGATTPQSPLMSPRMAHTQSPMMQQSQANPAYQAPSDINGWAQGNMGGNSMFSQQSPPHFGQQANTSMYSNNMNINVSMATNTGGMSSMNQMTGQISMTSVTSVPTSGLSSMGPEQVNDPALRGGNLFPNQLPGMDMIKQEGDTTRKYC

[11] = Gal4-VP16 luciferase reporter inhibitors, counter-screen for COUP-TFII antagonist project, cell-based, luminescence, HEK293 (AID 687007; in the data active = inhibition above about 13%); conditions: at 8.5 µM, active compounds read high
[12] = target: COUP transcription factor 2 (Homo sapiens) (UniProt P24468); test: NR2F2 transcriptional activity inhibitors, confirmation, cell-based, luciferase reporter, HEK293, triplicate (AID 687008;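 active = mean inhibition over three repeats above a set limit taken from the earlier primary screen, cut at about 38% in these data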;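 also: 100% = cells given the luciferase reporter alone without the COUP-TF2 vector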); conditions: HEK293 NGFI-A luciferase reporter, luminescence; at 8.5 µM; active compounds read high

With `CC12CCC(O)CC1CCC1C2CCC2(C)C(C3=CC(=O)OC3)CCC12O` (stereo not drawn) the inhibition [1] was 97.6% (active), the inhibition [2] was 87.9% (active) and the inhibition [3] was 70.6% (active). The inhibition [4] was 87.4% (active), the inhibition [5] was 95.7% (active) and the inhibition [6] was 110% (active). The inhibition [7] was 98.2% (active), the inhibition [8] was 89% (active) and the inhibition [9] was 58.5% (active). It also gave an inhibition [10] of 23.6%.
Work on `COc1ccc(-n2nnnc2C(CCc2ccccc2)N2CCC(n3c(=O)[nH]c4ccccc43)CC2)cc1` (stereo not drawn) yielded an inhibition [1] of 25.2%, an inhibition [2] of 8.54% and an inhibition [3] of 2.43%. The inhibition [4] was 9.95%, the inhibition [5] was 48.7% (active) and the inhibition [6] was 28.1%. For the same compound, the inhibition [7] was 30.3% and the inhibition [8] was 33.6% (active).
With `CCN1/C(=C/C=C/C2=[N+](CC)c3ccccc3C2(C)C)C(C)(C)c2ccccc21` the inhibition [1] was 97.1% (active), the inhibition [2] was 87.3% (active) and the inhibition [3] was 51.5% (active). For the same compound, the inhibition [4] was 87.5% (active), the inhibition [5] was 86.7% (active) and the inhibition [6] was 110% (active). For the same compound, the inhibition [7] was 96.1% (active) and the inhibition [8] was 96.7% (active).
In the case of `N#Cc1cn(C2OC(CO)C(O)C2O)c2ncnc(N)c12` (stereo not drawn), the inhibition [1] is reported as 81.4% (active), the inhibition [2] is reported as 91.3% (active) and the inhibition [3] is reported as -24%. The inhibition [4] was 89.7% (active), the inhibition [5] was 82% (active) and the inhibition [6] was 107% (active). The inhibition [7] was 94.1% (active), the inhibition [8] was 91% (active) and the inhibition [9] was 30.4%. For the same compound, the inhibition [10] was 48.3% (active).
In the case of `CC(=O)OC1CC(OC2C(O)CC(OC3C(O)CC(OC4CCC5(C)C(CCC6C5CC(O)C5(C)C(C7=CC(=O)OC7)CCC65O)C4)OC3C)OC2C)OC(C)C1OC1OC(CO)C(O)C(O)C1O` (stereo not drawn), the inhibition [1] is reported as 97.8% (active), the inhibition [2] is reported as 88.9% (active) and the inhibition [3] is reported as 73.8% (active). The inhibition [4] was 86.5% (active), the inhibition [5] was 95% (active) and the inhibition [6] was 109% (active). The inhibition [7] was 97.9% (active), the inhibition [8] was 89.4% (active) and the inhibition [9] was 64.3% (active). The inhibition [10] was 28.8%.
With `O=C(c1ccccc1)C(CN1CCCC1)c1ccccc1` (stereo not drawn) the inhibition [1] was 19.4%, the inhibition [2] was 33.5% (active) and the inhibition [3] was 10.9%. For the same compound, the inhibition [4] was 39.2% (active), the inhibition [9] was 27% and the inhibition [10] was 68.3% (active).
In the case of `N#CC1c2ccccc2-n2nncc2CN1Cc1cc(Cl)cc(Cl)c1` (stereo not drawn), the inhibition [1] is reported as 92.8% (active), the inhibition [2] is reported as 84.7% (active) and the inhibition [3] is reported as 79.7% (active). For the same compound, the inhibition [4] was 90.4% (active), the inhibition [5] was 90.5% (active) and the inhibition [6] was 106% (active). The inhibition [7] was 94.1% (active), the inhibition [8] was 94.3% (active) and the inhibition [9] was 82.2% (active). For the same compound, the inhibition [10] was 84.5% (active).
In the case of `CC(N)C(=O)NC1C2C(=C(O)CC(O)C2O)C(=O)OC1(C)C(Cl)Cl` (stereo not drawn), the inhibition [1] is reported as 98.8% (active), the inhibition [2] is reported as 96.8% (active) and the inhibition [3] is reported as 88.6% (active). The inhibition [4] was 96.8% (active), the inhibition [5] was 96.4% (active) and the inhibition [6] was 110% (active). The inhibition [7] was 98.5% (active), the inhibition [8] was 98.3% (active) and the inhibition [9] was 77.2% (active). For the same compound, the inhibition [10] was 74.3% (active).
With `CC12CCC3C(CCC4(O)CC(O)CCC34C=O)C1(O)CCC2C1=CC(=O)OC1` (stereo not drawn) the inhibition [1] was 90% (active), the inhibition [2] was 67.4% (active) and the inhibition [3] was 14.4%. For the same compound, the inhibition [4] was 67.5% (active), the inhibition [6] was 109% (active) and the inhibition [7] was 96.2% (active).
With `CCOc1ccc(-c2cc(C)[n+](CCN(CC)CC)c(-c3ccc(OCC)cc3)c2)cc1` the inhibition [1] was 68.1% (active), the inhibition [2] was 80.8% (active) and the inhibition [3] was 67.7% (active). For the same compound, the inhibition [4] was 81.7% (active), the inhibition [5] was 73.6% (active) and the inhibition [6] was 105% (active). For the same compound, the inhibition [7] was 93.8% (active), the inhibition [8] was 90% (active) and the inhibition [11] was 19.5% (active). The inhibition [12] was 62% (active).
In the case of `C=C1C(=O)OC2CC(C)C3C=CC(=O)C3(C)C(O)C12` (stereo not drawn), the inhibition [1] is reported as 38%, the inhibition [2] is reported as 90.7% (active) and the inhibition [4] is reported as 90.6% (active). For the same compound, the inhibition [5] was 62.5% (active), the inhibition [6] was 88.6% (active) and the inhibition [7] was 90.1% (active). For the same compound, the inhibition [8] was 91.2% (active).
With `COc1ccc(CC2C(=O)NC(C)C(=O)N(C)C3C(=O)N(C)C(Cc4ccc(O)c(c4)Oc4ccc(cc4)C3O)C(=O)NC(C)C(=O)NC(C)C(=O)N2C)cc1` (stereo not drawn) the inhibition [1] was 98.6% (active), the inhibition [2] was 96.7% (active) and the inhibition [3] was 94.8% (active). For the same compound, the inhibition [4] was 95.5% (active), the inhibition [6] was 111% (active) and the inhibition [7] was 98.8% (active). The inhibition [9] was 80.4% (active) and the inhibition [10] was 77.1% (active).
With `CC1=CC2OC3CC4OC(=O)C=CC=CC(C(C)O)OCC(O)C5(C)OC5C(=O)OCC2(CC1O)C4(C)C31CO1` (stereo not drawn) the inhibition [1] was 98.6% (active), the inhibition [2] was 96.2% (active) and the inhibition [3] was 96.5% (active). For the same compound, the inhibition [4] was 95.1% (active), the inhibition [5] was 94.8% (active) and the inhibition [6] was 108% (active). The inhibition [7] was 96.5% (active), the inhibition [8] was 96.2% (active) and the inhibition [9] was 82.1% (active). The inhibition [10] was 73.5% (active).
In the case of `C[C@]12CC[C@H](O)C[C@H]1CC[C@@H]1C2CC[C@]2(C)[C@@H](C3=CC(=O)OC3)[C@@H](O)C[C@]12O` (stereo partly drawn), the inhibition [1] is reported as 75.3% (active), the inhibition [2] is reported as 21.1% and the inhibition [3] is reported as -39%. The inhibition [4] was 12.7%, the inhibition [5] was 87.1% (active) and the inhibition [6] was 90.4% (active). The inhibition [7] was 69.9% (active), the inhibition [8] was 40.9% (active) and the inhibition [11] was -16.6%. The inhibition [12] was 30.9%.
For `O=c1[nH]c(O)c(N=Nc2ccc3c(c2)OCCO3)c(=O)[nH]1`, the inhibition [1] was 53.3% (active), the inhibition [2] was 25.7% and the inhibition [3] was 6.27%. The inhibition [4] was -1.38%, the inhibition [5] was 22.6% and the inhibition [6] was 9.98%. The inhibition [7] was 42.1%, the inhibition [8] was 9.89% and the inhibition [9] was 33.9%. For the same compound, the inhibition [10] was 63.6% (active).
